Structures are written as SMILES. Inconclusive results are not listed. A call without a number means that no potency is given here. Values without a mark were called inactive. The source made the active and inactive calls. Unless noted, calls come from the whole dose curve.

Experimental findings from PubChem BioAssay (Tox21) are described below.
Potency is the fitted concentration of half-maximal effect.

Sequence of Thyrotropin receptor (Homo sapiens) (P16473 whole entry, looked up): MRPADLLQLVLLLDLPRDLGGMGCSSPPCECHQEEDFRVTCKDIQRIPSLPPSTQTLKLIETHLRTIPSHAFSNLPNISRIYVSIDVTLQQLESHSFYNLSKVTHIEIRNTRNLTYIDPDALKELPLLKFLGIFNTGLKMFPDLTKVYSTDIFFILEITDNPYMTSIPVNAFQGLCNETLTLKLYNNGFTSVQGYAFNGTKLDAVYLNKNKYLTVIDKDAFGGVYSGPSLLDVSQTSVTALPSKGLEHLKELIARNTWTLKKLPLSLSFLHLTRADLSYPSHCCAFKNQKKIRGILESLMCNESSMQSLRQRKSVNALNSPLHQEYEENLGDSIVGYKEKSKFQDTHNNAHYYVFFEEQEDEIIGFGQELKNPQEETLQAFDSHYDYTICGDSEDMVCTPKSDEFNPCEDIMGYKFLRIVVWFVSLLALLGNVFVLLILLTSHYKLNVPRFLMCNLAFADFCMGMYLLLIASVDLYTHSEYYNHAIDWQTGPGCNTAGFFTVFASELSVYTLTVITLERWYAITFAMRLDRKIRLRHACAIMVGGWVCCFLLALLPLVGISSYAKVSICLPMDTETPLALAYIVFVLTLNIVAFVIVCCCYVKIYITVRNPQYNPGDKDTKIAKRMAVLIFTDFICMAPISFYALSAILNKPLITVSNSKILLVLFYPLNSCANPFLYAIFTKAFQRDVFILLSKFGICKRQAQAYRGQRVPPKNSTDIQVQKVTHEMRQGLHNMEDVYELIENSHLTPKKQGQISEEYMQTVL

Tested on in one experiment: not listed separately
Kind of experiment: qHTS assay to identify small molecule antagonists of the estrogen related receptor signaling pathway with the pleiotropic PPARgamma coactivator (PGC) from Tox21 10K library - cell viability counter screen (AID 1224840; active = well fitted cell-killing curve with a large enough effect in the repeat runs, not every such curve was filed as active; note: nearly all actives have a fitted effect of over 40% in size). Conditions: PGC/ERR reporter cells viability, CellTiter-Fluor, 17.5 h; series mostly up to 92.4 µM. In a few lines:
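Multiplexed viability counter screen in the PGC/ERR cell line: cells treated with DMSO-dissolved compounds for 17.5 hours at 37 C, then viability measured as CellTiter-Fluor fluorescence.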
Background: Quantitative high-throughput screening tests each substance at several concentrations.
In the case of `CC(C)(C)c1cc(/C=C2\SC(=N)NC2=O)cc(C(C)(C)C)c1O`, the Potency was 61.1 µM (active).
Regarding `Clc1cc(Cl)c(-c2c(Cl)c(Cl)cc(Cl)c2Cl)cc1Cl`, the Potency entry was “inactive”.
`O=C(O)CCn1c2c(c3ccccc31)C[C@H](NS(=O)(=O)c1ccc(F)cc1)CC2`: the Potency entry is “inactive”.
On the same count and under the same terms, the entry for `O=C(O)c1cccc(Cl)n1` is “inactive”; for `CCCCCCCCCCCCCc1ccccc1` it is “inactive”.
On the same count and under the same terms, the entry for `CCCCCCC(C)Nc1ccc(Nc2ccccc2)cc1` (stereo unspecified) is “inactive”; for `CCCCCCC(C)OC(=O)COc1nc(F)c(Cl)c(N)c1Cl` (stereo unspecified) it is “inactive”; for `C/C=C/c1ccc(OC)c(OC)c1` it is “inactive”.
The same measure, in the same setting: to `O=C(O)CCCCCCC(=O)O` belongs “inactive”.
In the case of `Cc1cc(C)c(C=O)c(C)c1`, the Potency result is “inactive”.
Still for that read-out and setting: the entry for `CCC(C)C(=O)OC` (stereo unspecified) is “inactive”.
Same read-out and setting: the entry for `CC1(C)C(=O)N(CO)C(=O)N1CO` is “inactive”; for `CCCCC(CC)COC(=O)c1ccc(O)cc1` (stereo unspecified) it is “inactive”.
For `C=C/C=C/C=C/CCCCC`, the viability change, negative = cytotoxic is -9.87% [at 19 µM].
With `COc1nccnc1CC(C)C`, the Potency result was “inactive”.
Regarding `CCOB(OCC)OCC`, the Potency result was “inactive”.
In the case of `CC1CCCCN1CCCOC(=O)c1ccc(OC2CCCCC2)cc1` (stereo unspecified), the Potency result is “inactive”.
Take `CCC(=O)CC(C)CC` (stereo unspecified): the viability change, negative = cytotoxic was 0.87% [at 0.349 µM].
As for `c1ccc(Sc2ccccc2)cc1`, the Potency result is “inactive”.
On the same count and under the same terms, the entry for `CCCCCCCCCCc1ccccc1` is “inactive”.
Regarding `CCc1ccc(O)c(C(C)(C)C)c1`, the Potency entry is “inactive”.
Still for that read-out and setting: the entry for `CCC(C)c1ccccc1` (stereo unspecified) is “inactive”; for `Clc1cccnc1` it is “inactive”; for `Cc1cc(=O)[nH]c(=O)[nH]1` it is “inactive”.
Still for that read-out and setting: to `CC(=O)OC1CCCCC1` belongs “inactive”.
On the same count and under the same terms, the entry for `COC(=O)CC(C)CCC=C(C)C` (stereo unspecified) is “inactive”.
Regarding `O=S(=O)(O)CCCN1CCOCC1`, the Potency result was “inactive”.
Regarding `CC(CN(C)C)CN1c2ccccc2CCc2ccccc21` (stereo unspecified), the Potency result is “inactive”.
As to `O=Cc1ccc(F)cc1`, the Potency result is “inactive”.

Tested on in the next experiment: not listed separately
Kind of experiment: qHTS assay to identify small molecule antagonists of the estrogen related receptor signaling pathway with the pleiotropic PPARgamma coactivator (PGC) from Tox21 10K library (AID 1224841; call rule not given here; note: actives are mostly falling curves and most rising ones were filed inactive; nearly all actives have a fitted effect of over 50% in size). Particulars: PGC/ERR reporter cell line, ONE-Glo luciferase, 18 h; series mostly up to 92.4 µM. In a few lines:
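Steps: plate 2,000 PGC/ERR cells per well; incubate 6 h at 37 C with 5% CO2; transfer compounds from DMSO stocks by pin tool; incubate 18 h at 37 C; add One-Glo; measure luminescence 30 min later.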
With `O=S(=O)(O)c1cc(S(=O)(=O)O)c2ccc3c(S(=O)(=O)O)cc(S(=O)(=O)O)c4ccc1c2c43`, the activity, negative = inhibition is 13.5% [at 19 µM].
On to `Clc1cc(Cl)c(-c2c(Cl)c(Cl)cc(Cl)c2Cl)cc1Cl`, for which the Potency result is “inactive”.
The same measure, in the same setting: to `CCCCCCC(C)OC(=O)COc1nc(F)c(Cl)c(N)c1Cl` (stereo unspecified) belongs “inactive”.
On the same count and under the same terms, to `COc1nccnc1CC(C)C` belongs “inactive”; to `CC1CCCCN1CCCOC(=O)c1ccc(OC2CCCCC2)cc1` (stereo unspecified), “inactive”; to `Oc1c(Br)cc(Br)c2cccnc12`, “inactive”.
Turning to `CCCCCCCCCCc1ccccc1`, the Potency entry was “inactive”.
Still for that read-out and setting: the figure for `CNC(=S)NN` is 9.69 µM (active); for `O=S(=O)(O)CCCN1CCOCC1` it is “inactive”.

Tested on in the next experiment: not listed separately
As to the kind of experiment: qHTS assay to identify small molecule agonists of the estrogen related receptor signaling pathway with the pleiotropic PPARgamma coactivator (PGC) from Tox21 10K library (AID 1224842; active = well fitted activation curve with a large enough effect in the repeat runs; note: nearly all actives have a fitted effect of over 15% in size). Conditions: PGC/ERR reporter cell line, luciferase ONE-Glo, 18 h; series mostly up to 92.4 µM. In a few lines:
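PGC/ERR reporter cell line, 2,000 cells per well, incubated 6 h at 37 C before 23 nL compound in DMSO was added. After 18 h at 37 C, One-Glo luminescence read following 30 min at room temperature.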
As to `O=S(=O)(O)c1cc(S(=O)(=O)O)c2ccc3c(S(=O)(=O)O)cc(S(=O)(=O)O)c4ccc1c2c43`, the activation was 0.18% [at 19 µM].
Regarding `CC(C)(C)c1cc(/C=C2\SC(=N)NC2=O)cc(C(C)(C)C)c1O`, the Potency entry is “inactive”.
On the same count and under the same terms, the entry for `CCC(C)C(=O)OC` (stereo unspecified) is “inactive”.
Regarding `C=C/C=C/C=C/CCCCC`, the activation is 0.0738% [at 19 µM].
`Oc1c(Br)cc(Br)c2cccnc12`: the Potency is 29.8 µM (active).
As for `CNC(=S)NN`, the Potency entry was “inactive”.
Same read-out and setting: to `COC(=O)CC(C)CCC=C(C)C` (stereo unspecified) belongs “inactive”.

Another experiment concerns the target Thyrotropin receptor (Homo sapiens) (UniProt P16473). Kind of experiment: qHTS assay to identify small molecule agonists of the thyroid stimulating hormone receptor (TSHR) signaling pathway (AID 1224843). Note: nearly all actives have a fitted effect of over 45% in size. Particulars: TSHR-HEK293 cells, cAMP HTRF, agonist mode, 30 min; series mostly up to 92.4 µM. The method, boiled down: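 HEK293/TSHR, 800 cells/well; cpd 30 min RT; add cAMP-d2 + anti-cAMP-cryptate, 1 h RT; fluorescence read on plate reader. 15-pt titration, n=3.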
Consider `O=S(=O)(O)c1cc(S(=O)(=O)O)c2ccc3c(S(=O)(=O)O)cc(S(=O)(=O)O)c4ccc1c2c43`, for which the activation was -6.64% [at 19 µM].
Turning to `Clc1cc(Cl)c(-c2c(Cl)c(Cl)cc(Cl)c2Cl)cc1Cl`, the Potency entry was “inactive”.
The same measure, in the same setting: to `O=C(O)c1cccc(Cl)n1` belongs “inactive”.
Still for that read-out and setting: to `CCCCCCCCCCCCCc1ccccc1` belongs “inactive”; to `CCCCCCC(C)Nc1ccc(Nc2ccccc2)cc1` (stereo unspecified), “inactive”; to `C/C=C/c1ccc(OC)c(OC)c1`, “inactive”.
The same measure, in the same setting: the entry for `O=C(O)CCCCCCC(=O)O` is “inactive”.
For `Cc1cc(C)c(C=O)c(C)c1`, the Potency entry was “inactive”.
Turning to `CCC(C)C(=O)OC` (stereo unspecified), the Potency result is “inactive”.
Still for that read-out and setting: to `CC1(C)C(=O)N(CO)C(=O)N1CO` belongs “inactive”; to `CCCCCCCC(C)=O`, “inactive”.
The same measure, in the same setting: the entry for `CCCCC(CC)COC(=O)c1ccc(O)cc1` (stereo unspecified) is “inactive”.
As to `C=C/C=C/C=C/CCCCC`, the activation was -9.38% [at 19 µM].
With `Clc1nc2ccccc2s1`, the Potency entry was “inactive”.
In the case of `COc1nccnc1CC(C)C`, the Potency entry was “inactive”.
The same measure, in the same setting: the entry for `CCOB(OCC)OCC` is “inactive”.
Still for that read-out and setting: to `CC1CCCCN1CCCOC(=O)c1ccc(OC2CCCCC2)cc1` (stereo unspecified) belongs 26.6 µM (active); to `Oc1c(Br)cc(Br)c2cccnc12`, “inactive”.
Turning to `CCC(=O)CC(C)CC` (stereo unspecified), the activation is 6.29% [at 0.349 µM].
As to `CC(C)=CC1CC(C)CCO1` (stereo unspecified), the Potency entry was “inactive”.
Still for that read-out and setting: the entry for `CCc1ccc(O)c(C(C)(C)C)c1` is “inactive”; for `CCC(C)c1ccccc1` (stereo unspecified) it is “inactive”.
The same measure, in the same setting: to `Clc1cccnc1` belongs “inactive”; to `CNC(=S)NN`, “inactive”.
On the same count and under the same terms, to `Cc1cc(=O)[nH]c(=O)[nH]1` belongs “inactive”.
As to `CC(=O)OC1CCCCC1`, the Potency entry was “inactive”.
Still for that read-out and setting: the entry for `O=S(=O)(O)CCCN1CCOCC1` is “inactive”; for `Cc1cn[nH]c1` it is “inactive”.
For `O=Cc1ccc(F)cc1`, the Potency result is “inactive”.

Tested on in another experiment: not listed separately
As to the kind of experiment: qHTS assay to identify small molecule agonists of the hypoxia (HIF-1) signaling pathway - cell viability counter screen (AID 1224844). Note: nearly all actives have a fitted effect of over 50% in size. Particulars: HRE-bla ME-180 viability, CellTiter-Glo luminescence, 17 h; series mostly up to 76.8 µM. The method, boiled down:
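Cytotoxicity was measured in parallel with the HRE-driven beta-lactamase readout: after 17 hrs of compound exposure at 37C, HRE-bla ME-180 cells received CellTiter-Glo and luminescence was recorded 30 min later.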
Take `O=S(=O)(O)c1cc(S(=O)(=O)O)c2ccc3c(S(=O)(=O)O)cc(S(=O)(=O)O)c4ccc1c2c43`: the activity change, negative = cytotoxicity was 1.23% [at 15.8 µM].
On to `CC(C)(C)c1cc(/C=C2\SC(=N)NC2=O)cc(C(C)(C)C)c1O`, for which the Potency is 54.9 µM (active).
Same read-out and setting: to `Clc1cc(Cl)c(-c2c(Cl)c(Cl)cc(Cl)c2Cl)cc1Cl` belongs “inactive”.
Same read-out and setting: to `O=C(O)CCn1c2c(c3ccccc31)C[C@H](NS(=O)(=O)c1ccc(F)cc1)CC2` belongs “inactive”; to `O=C(O)c1cccc(Cl)n1`, “inactive”.
With `CCCCCCCCCCCCCc1ccccc1`, the Potency result is “inactive”.
Still for that read-out and setting: the entry for `CCCCCCC(C)OC(=O)COc1nc(F)c(Cl)c(N)c1Cl` (stereo unspecified) is “inactive”; for `C/C=C/c1ccc(OC)c(OC)c1` it is “inactive”.
For the molecule `O=C(O)CCCCCCC(=O)O`, the Potency result is “inactive”.
Turning to `Cc1cc(C)c(C=O)c(C)c1`, the Potency result was “inactive”.
Take `CCC(C)C(=O)OC` (stereo unspecified): the Potency result was “inactive”.
Consider `CC1(C)C(=O)N(CO)C(=O)N1CO`, for which the Potency result is “inactive”.
Same read-out and setting: to `CCCCCCCC(C)=O` belongs “inactive”; to `CCCCC(CC)COC(=O)c1ccc(O)cc1` (stereo unspecified), 49 µM (active).
As for `C=C/C=C/C=C/CCCCC`, the activity change, negative = cytotoxicity was -12% [at 15.8 µM].
With `Clc1nc2ccccc2s1`, the Potency result was “inactive”.
The same measure, in the same setting: to `COc1nccnc1CC(C)C` belongs “inactive”; to `CCOB(OCC)OCC`, “inactive”.
Same read-out and setting: to `CC1CCCCN1CCCOC(=O)c1ccc(OC2CCCCC2)cc1` (stereo unspecified) belongs “inactive”.
On to `CCC(=O)CC(C)CC` (stereo unspecified), for which the activity change, negative = cytotoxicity was 2.65% [at 0.29 µM].
As to `c1ccc(Sc2ccccc2)cc1`, the Potency result was “inactive”.
On the same count and under the same terms, to `CCCCCCCCCCc1ccccc1` belongs “inactive”; to `CC(C)=CC1CC(C)CCO1` (stereo unspecified), “inactive”; to `CCc1ccc(O)c(C(C)(C)C)c1`, “inactive”.
On the same count and under the same terms, to `CCC(C)c1ccccc1` (stereo unspecified) belongs “inactive”; to `Clc1cccnc1`, “inactive”; to `Cc1cc(=O)[nH]c(=O)[nH]1`, “inactive”.
Still for that read-out and setting: to `CC(=O)OC1CCCCC1` belongs “inactive”; to `COC(=O)CC(C)CCC=C(C)C` (stereo unspecified), “inactive”.
For `O=S(=O)(O)CCCN1CCOCC1`, the Potency result is “inactive”.
Same read-out and setting: the entry for `Cc1cn[nH]c1` is “inactive”.
Turning to `O=Cc1ccc(F)cc1`, the Potency result is “inactive”.
